Source: PubChem
LmPK inh: LmPK (Leishmania mexicana) enzyme inhibition; Q27686; purified LmPK, Kinase-Glo ATP luminescence, 1 h; Potency, µM (series often up to 57.5 µM), for inactives: at the top dose activity change, negative = inhibition, usual class: inhibitors; 290,000 tested, 0.37% active; AID 1721
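0.1 nM LmPK, 0.5 mM PEP, 0.1 mM ADP; 50 mM imidazole pH 7.2, 7 mM MgCl2, 50 mM KCl; 1 h RT. Kinase-Glo luminescence readout, normalized to no-enzyme (full inhibition) and uninhibited wells.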
AmpC no deterg: inhibitors of E. coli AmpC beta-lactamase without detergent; P00811; AmpC nitrocefin hydrolysis, absorbance 480 nm, 0.0001% Triton; Potency, µM (highest dose often 57.1 µM), for the others: top-dose activity change, negative = inhibition, hits mostly inhibitors; 330,000 tested, 0.52% active; AID 485341;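 further: plate controls were no compound for no effect and no enzyme for full effect; nearly all actives have a fitted effect of over 20% in size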
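AmpC (5.3 nM in the dispensed reagent) in 20 mM phosphate pH 7.0 with 0.01% (detergent screen) or 0.0001% Triton X-100 was preincubated with compounds for 15 min at room temperature. Nitrocefin was then added from an 800 uM solution, and hydrolysis was followed at 480 nm.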
AmpC detergent: inhibitors of E. coli AmpC beta-lactamase with detergent; AmpC hydrolysis of nitrocefin, absorbance 480 nm, 0.01% Triton; Potency, µM (top dose mostly 114 µM), inactives show top-dose activity change, negative = inhibition, most hits filed as inhibitors; 370,000 tested, 0.041% active; P00811;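 further: 0% = no-compound wells and -100% = no-enzyme wells; nearly all actives have a fitted effect of over 25% in size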
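AmpC (5.3 nM in the dispensed reagent) in 20 mM phosphate pH 7.0 with 0.01% (detergent screen) or 0.0001% Triton X-100 was preincubated with compounds for 15 min at room temperature. Nitrocefin was then added from an 800 uM solution, and hydrolysis was followed at 480 nm.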
Giardia FBPA inh: inhibitors of Giardia lamblia fructose-1,6-bisphosphate aldolase; purified Giardia FBPA; Potency, µM (top dose mostly 59.6 µM), for inactives: top-dose activity, negative = inhibition, hits mostly inhibitors; 290,000 tested, 0.71% active; AID 2451; further: nearly all actives have a fitted effect of over 55% in size
Target sequence (A8B2U2 whole entry, looked up): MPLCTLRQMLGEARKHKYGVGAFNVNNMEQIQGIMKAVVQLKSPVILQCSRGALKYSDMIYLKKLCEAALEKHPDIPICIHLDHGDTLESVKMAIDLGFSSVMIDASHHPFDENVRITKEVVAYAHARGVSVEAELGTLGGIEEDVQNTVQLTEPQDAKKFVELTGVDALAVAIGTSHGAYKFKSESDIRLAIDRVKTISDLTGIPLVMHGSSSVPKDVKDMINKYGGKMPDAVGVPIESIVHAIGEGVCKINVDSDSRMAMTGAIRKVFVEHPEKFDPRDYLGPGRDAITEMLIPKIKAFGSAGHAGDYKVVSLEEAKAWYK
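Giardia FBPA (40 nM reagent) was preincubated 10 min at RT with compound (up to 57.5 uM final), then substrate plus GAPDH/TPI/NAD/arsenate coupling system with diaphorase/resazurin was added; resorufin fluorescence (525/598 nm) was read after 20 min.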
AMA1-RON2 inh: AMA1-RON2 (P. falciparum) interaction inhibition; AlphaScreen AMA1-biotinylated RON2 peptide binding; Potency, µM (top dose mostly 58.2 µM), inactives show at the highest dose activity change, negative = inhibition, most hits filed as inhibitors; 360,000 tested, 0.2% active; AID 720542;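 further: 0% = vehicle wells and -100% = peptide control; nearly all actives have a fitted effect of over 45% in size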
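AMA1 (3D7) with his tag at 25 nM final met compounds first, then biotinylated RON2 peptide at 25 nM; detection used donor plus acceptor beads, 10 µg/mL apiece, read by AlphaScreen after 30 min at room temperature.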
Starred values were filed as active, the others as inactive; u = inconclusive; x = no result shown; [ ] = remark or other dose. Hits are enriched below; roughly 1.3% of the tested compounds scored in any of these assays. The call rests on the fitted dose curve; in most records, active means well fitted curve in the direction sought with a large enough effect; inconclusive means small, poorly fitted or top-dose-only effect, or another doubt; inactive means no such curve, though single readings can be large; an effect the other way counts as inactive or inconclusive. Unless noted, on the % scale 0 is the no-effect control and ±100 the full control effect; potency means the concentration at half of the fitted maximal effect.

SMILES	LmPK inh	AmpC no deterg	AmpC detergent	Giardia FBPA inh	AMA1-RON2 inh
COC(=O)C(NS(=O)(=O)CCl)C(C)C (configuration not stated)	x	x	x	4.8%	x
Cc1cccc(Cl)c1OCCN1CCCC1	-12.1%	-12.8%	-7.6%	25.1µM*	-0.3%
Cc1cc(=O)oc2cc(OCc3ccc(C(=O)OCC(=O)Nc4ccccc4OC(F)F)cc3)ccc12	-0.8%	22.4µM*	-2.8%	9.5%	u
CCOC(=O)C1CCCN(c2c(NCCc3ccc(C)cc3)c(=O)c2=O)C1 (configuration not stated)	-0.3%	-7.9%	-2.4%	1.3%	-0.7%
CCN(C(=O)COC(=O)c1cc(Cl)ccc1OC)c1c(N)n(Cc2ccccc2)c(=O)[nH]c1=O	x	21.0%	2.2%	x	-1.2%
O=C(O)c1ccccc1-c1c2cc(I)c(=O)c(I)c-2oc2c(I)c(O)c(I)cc12	x	x	x	-8.1%	7.94µM*
Cc1nc(NCc2ccccc2)c2nc(-c3ccccc3)n(CCN3CCOCC3)c2n1	x	x	x	-2.1%	x
CC1CC(C)CN(C(=O)c2ccc3c(c2NCCO)C(=O)c2ccccc2C3=O)C1 (configuration not stated)	u	129.2%	-8.3%	-8.2%	22.4µM*
NC(=O)C(=CNc1nc(-c2ccc(Cl)c(Cl)c2)cs1)C(N)=O	-9.5%	14.1µM*	-7.4%	17.7µM*	x
Cc1nnc(SCC2=C(C(=O)O)N3C(=O)C(NC(=O)COc4ccc(F)cc4)C3SC2)s1 (configuration not stated)	x	3.4%	-6.0%	x	7.4%
CCN(CC)S(=O)(=O)c1cccc(NC(=O)COC(=O)c2n[nH]c(=O)c3ccccc23)c1	7.5%	28.2µM*	-12.4%	0.9%	11.1%
CC(=O)c1cccc2c(O)c(C3=Nc4ccccc4C3=O)[nH]c12	25.1µM*	-20.8%	u	u	u
COc1ccc(NS(=O)(=O)c2cccc(C(=O)NNC(=O)c3cccn3C)c2)cc1	-0.1%	-18.3%	u	x	-2.9%
CC1(C)Cc2c(sc3[nH]c(=S)n(Cc4ccco4)c(=O)c23)CO1	-26.9%	-16.7%	1.6%	2.8%	45.7%
Cc1cc(C)cc(NC(=O)CSc2oc(-c3cccs3)nc2S(=O)(=O)c2ccccc2)c1	x	x	9.4%	x	x
COc1ccc(OC)c(/C=C/C(=O)N2C(=O)c3cccc(N)c3C2=O)c1	0.4%	31.6µM*	-2.0%	0.5%	3.4%
O=C(Nc1ccccn1)c1onc2c1CCCC2	11.2µM*	-15.5%	-17.3%	-3.9%	-1.8%
O=C(Nc1ccc2oc(-c3ccccc3F)nc2c1)c1ccc2c(c1)OCCO2	0.7%	4.6%	2.9%	-8.9%	8.44µM*
CC1OC(OCC2OC(Oc3cc(O)c4c(c3)OC(c3ccc(O)cc3)CC4=O)C(O)C(O)C2O)C(O)C(O)C1O (configuration not stated)	x	x	x	-0.4%	x
CCCN(CCC)c1nc(Cl)nc(NCc2ccco2)n1	-0.7%	0.159µM*	-2.8%	3.0%	2.2%
NS(=O)(=O)c1ccc(NC(=O)COC(=O)c2cn(-c3ccccc3)nc2-c2ccc(F)cc2)cc1	-1.5%	12.6µM*	-7.7%	3.8%	-5.1%
Cc1nc(N=Nc2ccc(O)cc2)n[nH]1	14.1µM*	-2.1%	-8.7%	-11.4%	36.1%
Oc1c(CN2CCOCC2)cc(CN2CCOCC2)c(O)c1O	x	x	x	x	11.2µM*
Cc1cccc(Cn2c(CNS(=O)(=O)c3ccc4c(c3)CCCC4)nc3cccnc32)c1	x	x	3.5%	x	x
CCOC(=O)C1CCCN(c2c(NCCN3CCCCC3C)c(=O)c2=O)C1 (configuration not stated)	-0.6%	3.55µM*	u	2.6%	-1.7%
SMILES	LmPK inh	AmpC no deterg	AmpC detergent	Giardia FBPA inh	AMA1-RON2 inh
C=CCN1C(=O)C(=Cc2ccc3c(c2)CCC3)SC1=S	x	x	x	x	-0.1%
C=C1CCN(C(C(=O)O)C(C)C)S(=O)(=O)c2ccccc21 (configuration not stated)	x	x	x	9.4%	x
COc1ccc(Oc2nc3c(c(=O)n(C)c(=O)n3C)n2Cc2ccc(Cl)cc2Cl)cc1	x	x	11.8%	x	x
On1c2c(c3c4nonc4ccc31)CCCC2	-5.2%	-35.0%	u	5.61µM*	x
COc1cc(OC)c2c(-c3ccccc3)cc(=O)oc2c1C(CCN1CCCC(C)C1)c1ccc(N(C)C)cc1 (configuration not stated)	0.2%	213.8%	0.1%	0.2%	15.8µM*
O=C(COc1ccc2ccccc2c1)Nc1ccc(S(=O)(=O)N2CCCCCC2)cc1	0.3%	17.8µM*	1.1%	-4.9%	-11.8%
CCn1ncc(Br)c1C(=O)Nc1ccc(F)cc1F	7.4%	0.316µM*	-1.3%	-0.6%	6.2%
CC1CN(Cc2c(O)ccc3c(=O)c(-c4ccccc4)coc23)CC(C)O1 (configuration not stated)	-5.6%	27.1%	-2.4%	0.4%	-6.3%
